About 83,000 compounds went through this panel and 20% of them were active in at least one assay; those are over-represented in the sample as a whole.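 Percent growth is the endpoint: 0 to 100 indicates growth inhibition (40 means 60% inhibition), 0 means no net growth, and negative values indicate cell death.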 Unmarked numbers belong to inactive results. Activity calls are given as the source filed them. How the source made its calls: active means growth percent below 10; inactive means the rest.
Experiments:
Assay in all cases: NCI-60 one-dose screen, 48 h (100 = growth as untreated, 0 = no growth, -100 = all killed)
Settings in all cases: 10 µM unless noted
SK-MEL-2 melanoma = test system: SK-MEL-2 melanoma
EKVX NSCLC = test system: EKVX NSCLC
SN12C renal = test system: SN12C renal
UO-31 renal = test system: UO-31 renal
TK-10 renal = test system: TK-10 renal
ACHN renal = test system: ACHN renal
A498 renal = test system: A498 renal
CCRF-CEM leukemia = test system: CCRF-CEM leukemia
MOLT-4 leukemia = test system: MOLT-4 leukemia
SR leukemia = test system: SR leukemia
RPMI-8226 leukemia = test system: RPMI-8226 leukemia
OVCAR-8 ovarian = test system: OVCAR-8 ovarian
OVCAR-5 ovarian = test system: OVCAR-5 ovarian
OVCAR-4 ovarian = test system: OVCAR-4 ovarian
SK-OV-3 ovarian = test system: SK-OV-3 ovarian
IGROV1 ovarian = test system: IGROV1 ovarian
OVCAR-3 ovarian = test system: OVCAR-3 ovarian
HS 578T breast = test system: HS 578T breast
NCI/ADR-RES ovarian = test system: NCI/ADR-RES ovarian
T-47D breast = test system: T-47D breast

SMILES | growth (SK-MEL-2 melanoma) | growth (EKVX NSCLC) | growth (SN12C renal) | growth (UO-31 renal) | growth (TK-10 renal) | growth (ACHN renal) | growth (A498 renal) | growth (CCRF-CEM leukemia) | growth (MOLT-4 leukemia) | growth (SR leukemia) | growth (RPMI-8226 leukemia) | growth (OVCAR-8 ovarian) | growth (OVCAR-5 ovarian) | growth (OVCAR-4 ovarian) | growth (SK-OV-3 ovarian) | growth (IGROV1 ovarian) | growth (OVCAR-3 ovarian) | growth (HS 578T breast) | growth (NCI/ADR-RES ovarian) | growth (T-47D breast)
C=C(C)[C@@H]1CC[C@]2(C(=O)N=C=S)CC[C@]3(C)[C@H](CC[C@@H]4[C@@]5(C)CCC(=O)C(C)(C)[C@@H]5CC[C@]43C)[C@@H]12 | 27.3% | 32.4% | 19.2% | 34.8% | 42.3% | 27.6% | 25.3% | 28.1% | 25.6% | 27.6% | 16.1% | 24.3% | 49.1% | 31.4% | 14.7% | 66.2% | 25.7% | 33% | 28.2% | 18.1%
N#C/C(=C/c1ccc(O)c([N+](=O)[O-])c1)c1nc(-c2ccc([N+](=O)[O-])cc2)cs1 | 16.9% | 26.5% | 36.3% | 37.6% | 52.7% | 36.1% | 21.3% | 25.5% | 25.1% | 47.7% | 9.81% (active) | 48.4% | 108% | 34.1% | 38.9% | 55.9% | 23.5% | 44.2% | 33.4% | 11.2%
O=C(C[n+]1cccc2cc(Cl)ccc21)c1ccc2c(c1)CCCC2 | 28.3% | 44.7% | 10.1% | 91.4% | 62% | 86.2% | 74% | 16% | 1.84% (active) | 19% | 7.65% (active) | 25.6% | 28.3% | 16.2% | 16.9% | 33.7% | 0.868% (active) | 37.5% | 101% | 2.41% (active)
C[C@H]1[C@H](C)CC[C@]2(C(=O)OCCCC[P+](c3ccccc3)(c3ccccc3)c3ccccc3)CC[C@]3(C)C(=CC[C@@H]4[C@@]5(C)CC[C@H](OC(=O)C(Cl)Cl)C(C)(C)[C@@H]5CC[C@]43C)[C@H]12 | -63.8% (active) | -35.4% (active) | -81% (active) | -93.9% (active) | -76.8% (active) | -79.6% (active) | -82% (active) | -16.6% (active) | -49.8% (active) | -49.4% (active) | -53.3% (active) | -36.8% (active) | -52.2% (active) | -12.1% (active) | -15.5% (active) | -51.8% (active) | -88.8% (active) | -20.1% (active) | 36.8% | -23.8% (active)
CCOC(=O)C1=C(C)n2nc(CC#N)c(C#N)c2NC1c1ccc(Cl)cc1 (stereo not given) | 105% | 89% | 96.6% | 73.3% | 123% | 90.8% | 98.6% | 96.4% | 104% | 101% | 101% | 108% | 103% | 99.3% | 105% | 84.1% | 89.3% | 106% | 91.9% | 110%
c1ccc2nc(N3CCOCC3)c(N3CCCCC3)nc2c1 | 95.2% | 97.7% | 96.2% | 77.2% | 98.8% | 103% | 78.3% | 93.6% | 95.6% | 90.2% | 96.9% | 102% | 105% | 97.6% | 101% | 107% | 103% | 96.9% | 100% | 75.9%
COc1cc2nc3c(=O)n(CCN(C)C)cnn3c(=O)c2cc1OC | 101% | 95.7% | 104% | 89.6% | 103% | 105% | 92.7% | 146% | 104% | 105% | 121% | 111% | 99% | 101% | 104% | 100% | 103% | 92.8% | 98.3% | 112%
O=C(Nc1ccc(N=Cc2ccccc2O)cc1)NC1C=c2ccccc2=CC1 (stereo not given) | 102% | 106% | 102% | 81.9% | 111% | 102% | 83.5% | 81% | 93% | 95.1% | 94% | 95.9% | 103% | 116% | 103% | 108% | 99.1% | 102% | 101% | 91.3%
